Results filed as inconclusive are left out. Calls of active or inactive are those of the source. How the source made its calls: active means hit-call score of the fitted dose curve at least 0.9, where 1 is the maximum; inconclusive means response in the unintended direction; inactive means score below 0.9.
Experiments:
[1] = target: Neuropeptide Y receptor type 2 (Homo sapiens) (UniProt P49146); test: NVS_GPCR_hNPY2: NovaScreen (NVS) G Protein-Coupled Receptor Assay for human Neuropeptide Receptor Y2 (NPY2) (AID 2283277)
Summary of the method: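 Radioligand binding on membranes extracted from SK-N-MC cells, cell-free, read 1 h after dosing by filter-based scintillation counting. Loss of signal vs DMSO. Primary screen in duplicate at 25 uM; actives followed up in concentration-response up to 50 uM.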

[2] = target: human Histamine 1 Receptor (H1), HRH1 (gene 3269) (UniProt P35367); test: NVS_GPCR_hH1: NovaScreen (NVS) G Protein-Coupled Receptor Assay for human Histamine 1 Receptor (H1) (AID 2283268)
Summary of the method: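 Cell-free radioligand displacement at human H1 receptor, 1 h, filter scintillation counting; primary screen 25 uM in duplicate, hits in concentration series; loss of binding fitted vs DMSO.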

[3] = target: Muscarinic acetylcholine receptor M1 (Homo sapiens) (UniProt P11229); test: NVS_GPCR_hM1: NovaScreen (NVS) G Protein-Coupled Receptor Assay for human Muscarinic, M1 Receptor (AID 2283270)
Summary of the method: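 Cell-free radioligand displacement using membrane protein extracted from CHO cells, read by filter-based scintillation counting 1 h after dosing. Loss of bound signal fitted versus DMSO; primary screen single concentration 25 uM in duplicate, actives followed by concentration series.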

[4] = target: human Leukotriene B4 Receptor 1 (LTB4-BLT1), LTB4R (gene 1241) (UniProt Q15722); test: NVS_GPCR_hLTB4_BLT1: NovaScreen (NVS) G Protein-Coupled Receptor Assay for human Leukotriene B4 Receptor 1 (LTB4-BLT1) (AID 2283271)
Summary of the method: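 Radioligand displacement binding on receptor extracted from human neutrophils, cell-free, 1 h after dosing; filter-based scintillation counting. Primary screen in duplicate at 25 uM, actives retested in concentration-response up to 50 uM; loss of signal versus DMSO.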

[5] = target: Muscarinic acetylcholine receptor M3 (Homo sapiens) (UniProt P20309); test: NVS_GPCR_hM3: NovaScreen (NVS) G Protein-Coupled Receptor Assay for human Muscarinic, M3 Receptor (AID 2283272)
Summary of the method: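 Radioligand displacement binding on human M3 receptor in CHO-derived membranes, 1 h incubation, filter-based scintillation counting. Primary screen in duplicate at 25 uM; actives followed up in concentration series; loss of signal versus DMSO.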

[6] = target: Muscarinic acetylcholine receptor M2 (Homo sapiens) (UniProt P08172); test: NVS_GPCR_hM2: NovaScreen (NVS) G Protein-Coupled Receptor Assay for human Muscarinic, M2 Receptor (AID 2283273)
Summary of the method: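 Cell-free radioligand binding using membranes from CHO cells expressing the receptor; filter-based scintillation counting after 1 hour of compound exposure. Loss of specific binding relative to DMSO baseline; primary screen at 25 uM in duplicate, actives then run in concentration series.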

[7] = target: human Muscarinic, M4 Receptor, CHRM4 (gene 1132) (UniProt P08173); test: NVS_GPCR_hM4: NovaScreen (NVS) G Protein-Coupled Receptor Assay for human Muscarinic, M4 Receptor (AID 2283274)
Summary of the method: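 Cell-free radioligand displacement using CHO-derived human M4 receptor protein, 1 h after dosing; bound radioactivity by filtration and scintillation counting. Primary screen single 25 uM duplicate, actives followed in concentration series.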

[8] = target: Muscarinic acetylcholine receptor M5 (Homo sapiens) (UniProt P08912); test: NVS_GPCR_hM5: NovaScreen (NVS) G Protein-Coupled Receptor Assay for human Muscarinic, M5 Receptor (AID 2283275)
Summary of the method: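 Radioligand displacement on CHO-derived membrane preparations, 1 h, filter-based scintillation counting. Single-concentration duplicate screen at 25 uM; hits (e.g. 30% inhibition) retested in singleton concentration-response up to 50 uM. Loss of binding fitted versus DMSO.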

[9] = target: D(1A) dopamine receptor (Homo sapiens) (UniProt P21728); test: NVS_GPCR_hDRD1: NovaScreen (NVS) G Protein-Coupled Receptor Assay for human Dopamine Receptor D1 (DRD1) (AID 2283269)
Summary of the method: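 HEK293-derived receptor preparation; radioligand competitive displacement; 1 h; filtration + scintillation counting. DMSO = negative control/baseline. Primary: 25 uM, duplicate; secondary: concentration–response for actives.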

Muscarinic acetylcholine receptor M5 (Homo sapiens), sequence (P08912 whole entry, looked up): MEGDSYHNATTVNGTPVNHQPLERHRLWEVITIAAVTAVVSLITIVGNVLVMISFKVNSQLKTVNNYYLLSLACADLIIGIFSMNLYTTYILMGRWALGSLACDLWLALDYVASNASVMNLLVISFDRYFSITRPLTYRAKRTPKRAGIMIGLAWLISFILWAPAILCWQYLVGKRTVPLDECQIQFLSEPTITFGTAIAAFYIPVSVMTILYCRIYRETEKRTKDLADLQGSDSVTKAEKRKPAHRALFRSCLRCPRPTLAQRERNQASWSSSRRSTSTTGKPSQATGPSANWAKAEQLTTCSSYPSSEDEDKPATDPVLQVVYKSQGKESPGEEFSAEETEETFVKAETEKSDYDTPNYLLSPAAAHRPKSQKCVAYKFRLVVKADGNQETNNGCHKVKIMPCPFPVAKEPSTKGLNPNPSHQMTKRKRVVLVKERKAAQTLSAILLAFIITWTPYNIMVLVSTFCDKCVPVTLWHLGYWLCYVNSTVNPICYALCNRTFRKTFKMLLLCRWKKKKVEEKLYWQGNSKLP
Muscarinic acetylcholine receptor M2 (Homo sapiens), sequence (P08172 whole entry, looked up): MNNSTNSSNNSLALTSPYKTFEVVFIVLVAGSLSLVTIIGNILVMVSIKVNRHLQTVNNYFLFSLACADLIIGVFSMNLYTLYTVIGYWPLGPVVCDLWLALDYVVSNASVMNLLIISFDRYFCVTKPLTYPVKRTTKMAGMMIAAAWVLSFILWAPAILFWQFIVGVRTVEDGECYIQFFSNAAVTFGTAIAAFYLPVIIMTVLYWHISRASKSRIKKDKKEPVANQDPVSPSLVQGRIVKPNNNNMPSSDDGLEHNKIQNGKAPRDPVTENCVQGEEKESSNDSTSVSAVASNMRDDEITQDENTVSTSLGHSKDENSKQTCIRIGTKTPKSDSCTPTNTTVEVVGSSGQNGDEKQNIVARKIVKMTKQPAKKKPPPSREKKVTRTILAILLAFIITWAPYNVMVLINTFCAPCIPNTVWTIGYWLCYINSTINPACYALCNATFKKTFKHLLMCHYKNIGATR
human Histamine 1 Receptor (H1), HRH1 (gene 3269), sequence (P35367 whole entry, looked up): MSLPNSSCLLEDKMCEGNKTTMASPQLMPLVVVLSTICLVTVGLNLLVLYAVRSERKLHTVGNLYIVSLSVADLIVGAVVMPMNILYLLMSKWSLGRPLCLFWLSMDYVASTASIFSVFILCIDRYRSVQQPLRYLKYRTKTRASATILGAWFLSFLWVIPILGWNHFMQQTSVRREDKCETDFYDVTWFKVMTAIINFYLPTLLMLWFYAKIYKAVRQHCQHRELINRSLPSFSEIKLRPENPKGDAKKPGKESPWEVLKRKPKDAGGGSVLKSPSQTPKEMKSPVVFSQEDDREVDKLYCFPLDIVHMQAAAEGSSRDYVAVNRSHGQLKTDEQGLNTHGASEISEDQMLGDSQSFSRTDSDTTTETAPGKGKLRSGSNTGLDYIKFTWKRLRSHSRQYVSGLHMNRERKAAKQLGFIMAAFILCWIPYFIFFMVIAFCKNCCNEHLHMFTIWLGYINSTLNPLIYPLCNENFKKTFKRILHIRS
Muscarinic acetylcholine receptor M3 (Homo sapiens), sequence (P20309 whole entry, looked up): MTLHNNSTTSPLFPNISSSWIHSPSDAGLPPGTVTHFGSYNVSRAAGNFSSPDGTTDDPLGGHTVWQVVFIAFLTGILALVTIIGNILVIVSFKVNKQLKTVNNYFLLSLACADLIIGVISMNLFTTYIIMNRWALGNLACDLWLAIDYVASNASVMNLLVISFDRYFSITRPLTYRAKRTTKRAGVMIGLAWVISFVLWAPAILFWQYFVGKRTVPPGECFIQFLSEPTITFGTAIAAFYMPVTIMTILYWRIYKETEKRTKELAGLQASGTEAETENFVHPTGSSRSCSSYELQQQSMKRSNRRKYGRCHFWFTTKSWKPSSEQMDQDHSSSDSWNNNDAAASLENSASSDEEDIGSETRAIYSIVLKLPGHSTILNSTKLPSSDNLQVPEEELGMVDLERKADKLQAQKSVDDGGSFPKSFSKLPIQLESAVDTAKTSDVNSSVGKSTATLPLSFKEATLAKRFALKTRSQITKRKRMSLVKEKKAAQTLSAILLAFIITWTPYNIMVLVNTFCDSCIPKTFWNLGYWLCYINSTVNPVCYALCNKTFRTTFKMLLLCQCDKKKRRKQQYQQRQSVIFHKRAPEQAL
human Leukotriene B4 Receptor 1 (LTB4-BLT1), LTB4R (gene 1241), sequence (Q15722 whole entry, looked up): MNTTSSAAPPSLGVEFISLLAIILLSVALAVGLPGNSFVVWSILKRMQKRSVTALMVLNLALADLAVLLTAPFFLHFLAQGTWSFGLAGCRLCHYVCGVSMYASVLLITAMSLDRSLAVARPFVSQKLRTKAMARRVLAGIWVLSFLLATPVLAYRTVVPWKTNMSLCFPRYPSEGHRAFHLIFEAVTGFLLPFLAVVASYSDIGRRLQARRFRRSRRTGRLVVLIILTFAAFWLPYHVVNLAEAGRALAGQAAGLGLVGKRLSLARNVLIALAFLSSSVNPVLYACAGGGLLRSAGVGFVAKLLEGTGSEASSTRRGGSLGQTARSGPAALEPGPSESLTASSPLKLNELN
Muscarinic acetylcholine receptor M1 (Homo sapiens), sequence (P11229 whole entry, looked up): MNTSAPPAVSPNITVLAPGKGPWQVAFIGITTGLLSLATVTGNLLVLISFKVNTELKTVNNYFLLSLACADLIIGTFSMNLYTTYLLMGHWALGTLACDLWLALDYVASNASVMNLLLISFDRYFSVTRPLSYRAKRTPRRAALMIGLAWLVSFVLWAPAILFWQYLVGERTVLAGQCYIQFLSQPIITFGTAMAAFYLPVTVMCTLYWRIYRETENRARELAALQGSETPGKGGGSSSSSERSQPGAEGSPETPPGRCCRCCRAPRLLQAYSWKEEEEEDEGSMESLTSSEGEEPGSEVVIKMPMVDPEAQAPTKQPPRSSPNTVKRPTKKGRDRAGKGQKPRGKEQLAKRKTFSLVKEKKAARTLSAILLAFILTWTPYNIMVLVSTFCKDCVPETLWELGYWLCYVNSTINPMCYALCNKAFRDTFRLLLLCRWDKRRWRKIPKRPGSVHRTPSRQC
Neuropeptide Y receptor type 2 (Homo sapiens), sequence (P49146 whole entry, looked up): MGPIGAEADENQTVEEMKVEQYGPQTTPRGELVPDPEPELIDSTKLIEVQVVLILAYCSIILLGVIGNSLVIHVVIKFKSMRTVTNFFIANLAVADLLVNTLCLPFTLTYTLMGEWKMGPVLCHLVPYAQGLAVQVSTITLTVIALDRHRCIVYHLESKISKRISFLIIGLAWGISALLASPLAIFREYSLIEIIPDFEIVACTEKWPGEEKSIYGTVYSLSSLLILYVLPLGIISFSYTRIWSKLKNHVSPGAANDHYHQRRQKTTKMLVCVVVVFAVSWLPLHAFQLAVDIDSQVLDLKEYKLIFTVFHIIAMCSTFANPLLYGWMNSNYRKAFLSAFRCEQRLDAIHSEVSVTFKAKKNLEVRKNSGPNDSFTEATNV
human Muscarinic, M4 Receptor, CHRM4 (gene 1132), sequence (P08173 whole entry, looked up): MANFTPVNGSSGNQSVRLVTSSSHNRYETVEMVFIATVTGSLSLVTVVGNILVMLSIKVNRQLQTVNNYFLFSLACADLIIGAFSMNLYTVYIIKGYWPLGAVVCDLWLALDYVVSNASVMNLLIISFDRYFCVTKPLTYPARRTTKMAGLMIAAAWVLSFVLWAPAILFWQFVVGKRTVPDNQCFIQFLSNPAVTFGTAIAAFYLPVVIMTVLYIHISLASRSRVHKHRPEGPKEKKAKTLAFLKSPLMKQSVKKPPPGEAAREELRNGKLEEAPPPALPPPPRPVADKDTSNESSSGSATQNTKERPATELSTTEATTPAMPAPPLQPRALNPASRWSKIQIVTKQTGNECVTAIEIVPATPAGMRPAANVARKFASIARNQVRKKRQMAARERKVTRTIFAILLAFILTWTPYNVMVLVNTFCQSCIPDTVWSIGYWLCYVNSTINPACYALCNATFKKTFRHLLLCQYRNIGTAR
D(1A) dopamine receptor (Homo sapiens), sequence (P21728 whole entry, looked up): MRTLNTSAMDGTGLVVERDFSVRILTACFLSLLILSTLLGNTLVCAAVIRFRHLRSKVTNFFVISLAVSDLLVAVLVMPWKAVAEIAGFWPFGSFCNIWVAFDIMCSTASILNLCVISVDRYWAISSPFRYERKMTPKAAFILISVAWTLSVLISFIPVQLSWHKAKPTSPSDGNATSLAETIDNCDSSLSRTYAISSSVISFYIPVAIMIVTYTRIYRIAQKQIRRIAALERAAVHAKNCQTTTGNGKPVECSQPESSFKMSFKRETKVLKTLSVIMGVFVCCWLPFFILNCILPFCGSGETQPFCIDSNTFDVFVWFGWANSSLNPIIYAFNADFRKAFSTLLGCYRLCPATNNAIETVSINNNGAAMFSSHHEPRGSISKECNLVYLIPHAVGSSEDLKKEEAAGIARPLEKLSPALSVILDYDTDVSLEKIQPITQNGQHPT

CCCCCCCCCCCO
outcome [1]: inactive

O=C1c2ccccc2C(=O)N1CCc1noc(-c2ccc(CN3CCCCCC3)s2)n1
AC50 [2]: 7.44 µM (active) | AC50 [3]: 7.52 µM (active) | outcome [4]: inactive | AC50 [5]: 3.96 µM (active) | AC50 [6]: 2.83 µM (active) | AC50 [7]: 7.92 µM (active) | AC50 [8]: 7.99 µM (active)

CC1(C)NC(=O)N(c2ccc([N+](=O)[O-])c(C(F)(F)F)c2)C1=O
outcome [9]: inactive

— PubChem BioAssay (EPA / NIEHS)
